An excerpt weighted towards active compounds, which were near 12% of everything screened.
Sm TGR block = blocks Schistosoma mansoni thioredoxin glutathione reductase; purified TGR, DTNB reduction, TNB absorbance 405 nm; Potency, µM (top dose mostly 114 µM), without a hit: at the top dose activity change, negative = inhibition, hits mostly inhibitors; hit rate 3% among 360,000; AID 485364; further: on the % scale 0 is the no-effect control and ±100 the full control effect; nearly all actives have a fitted effect of over 60% in size
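TGR 20 nM + NADPH 100 uM (dispensed conc.), cpd preinc 15 min RT; start with NADPH (500 uM addition) then DTNB (15 mM addition). Kinetic TNB absorbance, 405 nm filter. Four-parameter Hill fit across titration.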
Pf growth 96h = P. falciparum growth inhibition at 96 hour, primary screen for plastid delayed-death inhibitors. Potency, µM (doses to about 28.7 µM), inactives show at the top dose activity change, negative = inhibition, most hits filed as inhibitors. P. falciparum luciferase reporter growth, 96 h. hit rate 6.9% among 320,000; further: on the % scale 0 is the no-effect control and ±100 the full control effect
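P. falciparum expressing integrated firefly luciferase, in erythrocytes at 2% hematocrit, 0.05% parasitemia, incubated with compounds 96 h at 37 C, 5% CO2. Growth inhibition read as loss of luminescence; two-generation exposure targets delayed-death apicoplast inhibitors.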
Pf growth 48h = inhibits P. falciparum growth in the first generation, 48 h; P. falciparum luciferase growth in erythrocytes, 48 h; Potency, µM (highest dose often 28.7 µM), inactives show at the top dose activity change, negative = inhibition, most hits filed as inhibitors; hit rate 5.9% among 310,000; AID 504832; further: on the % scale 0 is the no-effect control and ±100 the full control effect
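Growth was read as firefly luciferase luminescence after a 48 h, 37 C, 5% CO2 exposure of compounds to reporter-bearing P. falciparum cultures (0.1% parasitemia, 2% hematocrit final) in Albumax-supplemented RPMI 1640.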
SARS PLpro yeast = blocks SARS-CoV papain-like protease in a yeast assay; AID 485353; Potency, µM (series often up to 32.9 µM), for inactives: top-dose activity, positive = growth rescue, hits mostly activators; hit rate 0.19% among 330,000; S. cerevisiae expressing SARS-CoV PLpro, growth rescue; calls by dose curve; further: 0% is about no effect; nearly all actives have a fitted effect of over 55% in size
* marks the source's active call; other numbers are inactive results; u = inconclusive; x = not tested or not shown. Unless noted, the call rests on the fitted dose curve; in most records, active means well fitted curve in the direction sought with a large enough effect; inconclusive means small, poorly fitted or top-dose-only effect, or another doubt; inactive means no such curve, though single readings can be large; an effect the other way counts as inactive or inconclusive. Potency means the concentration at half of the fitted maximal effect.

SMILES	Sm TGR block	Pf growth 96h	Pf growth 48h	SARS PLpro yeast
COc1ccccc1NC(=O)C1=C(C)NC2=C(C(=O)CC(c3ccc(OC)c(OC)c3)C2)C1c1coc2ccccc2c1=O (configuration not stated)	-13%	0%	12µM*	-29%
COc1ccc(NS(=O)(=O)c2cccc(C(=O)N/N=C/c3cn(-c4ccccc4)nc3-c3ccccc3)c2)cc1	4%	21%	u	-1%
NC(=O)C1CCN(C(=S)c2cccs2)CC1	5%	u	3%	0%
O=C(OCc1nnc(-c2ccc([N+](=O)[O-])cc2)o1)C1CC(=O)N(CCc2ccccc2)C1 (configuration not stated)	89µM*	-21%	-9%	12%
Cc1ccc(C(c2nnnn2CC2CCCO2)N2CCN(c3cccc(C)c3C)CC2)cc1 (configuration not stated)	-2%	x	13µM*	-6%
CC(C)Nc1ccc(-c2nc(-c3ccncc3)no2)cc1[N+](=O)[O-]	-1%	x	x	x
CCCOc1cccc(-c2cc(C(=O)N/N=C/c3ccccn3)c3ccccc3n2)c1	5%	9.3µM*	12µM*	4%
COc1cccc(NC(=O)C2COc3ccccc3O2)c1 (configuration not stated)	2%	u	82%	4%
OCCCc1nc2n(n1)C(c1ccccc1Cl)C=C(c1cccs1)N2 (configuration not stated)	28µM*	1%	u	-2%
CCCn1cc(S(=O)(=O)c2ccccc2)c(=O)c2cc(F)c(N3CCCCCC3)cc21	3%	x	x	x
CCOC(=O)C1(CCOc2ccccc2)CCN(Cc2ccc(C)s2)CC1	x	10µM*	13µM*	0%
C[C@@]12CCC=C[C@H]1[C@H](c1ccc(/C=C/c3ccccc3)cc1F)N(Cc1ccccc1)C2=O	-35%	u	12µM*	-2%
Cc1cn2c(=O)cc(COC(=O)c3cccc(NC(=O)c4ccccc4Cl)c3)nc2s1	5%	x	x	x
CCOc1ccc(NC(=O)CSc2nc3ccccc3nc2N2CCCC2)cc1	-8%	12µM*	-17%	-1%
Cc1ccc(-n2c(C)cc(C(=O)CSc3n[nH]c(N)n3)c2C)cc1	-27%	3.3µM*	u	-5%
Cc1c(NC(=O)Nc2cccc(C(F)(F)F)c2)sc2nc3n(c(=O)c12)CCC(C)CC3 (configuration not stated)	0%	x	x	x
Cc1cccc(NS(=O)(=O)c2ccc(C3CCCCC3)cc2)n1	-9%	x	9.3µM*	-16%
CCN(CC)CCn1c(NS(=O)(=O)c2ccc(C)cc2)nc2ccccc21	u	10µM*	-18%	-5%
O=C(NC1CCCCCC1)C1CCN(S(=O)(=O)c2c(Cl)cccc2Cl)CC1	8%	-28%	u	7%
O=C(NCCC1=CCCCC1)c1cnsn1	-1%	4.7µM*	90%	0%
CCC1CCCCN1C(=O)c1nn(-c2ccc(C)cc2)c(=O)c2c1c1ccccc1n2C (configuration not stated)	8%	x	x	x
CN(C)CCCn1c(=O)n(CCc2ccccc2)c(=O)c2c3c(sc21)CCCCC3	12%	u	u	1%
CC(=O)NNc1cccc(Cl)n1	u	0%	16%	3%
COc1ccc(NC(=O)C2=C(C)Nc3ncnn3C2c2ccc(C)o2)cc1 (configuration not stated)	2%	x	x	x
Cc1ccc(C2(C)NC(=O)N(CC(=O)NNC(=O)c3ccccc3)C2=O)cc1 (configuration not stated)	-1%	-11%	-25%	-2%
SMILES	Sm TGR block	Pf growth 96h	Pf growth 48h	SARS PLpro yeast
CCc1ccc(S(=O)(=O)c2cn(Cc3ccccc3)c3cc(N4CCCC4)c(F)cc3c2=O)cc1	3%	x	x	x
O=C(CSc1nnc2c(Cl)cc(C(F)(F)F)cn12)NCc1ccc(F)cc1	0%	8.3µM*	u	-1%
N#Cc1ccccc1NC(=O)COC(=O)c1cccs1	x	x	x	1%
O=C(CCN1CCCO1)NC1CCCc2c1cnn2-c1ccccc1F (configuration not stated)	8%	u	0%	1%
O=S(=O)(NCCCN1CCOCC1)c1ccc2c(c1)OCCO2	0%	10µM*	18%	1%
O=C(Oc1ccccc1)N1CCN(C(=O)c2ccco2)CC1	-18%	31%	16%	-2%
O=C(Cn1nc(-c2ccco2)ccc1=O)Nc1ccc(Br)cc1	u	27%	20%	2%
COc1ccc(C2c3[nH]c4ccc(OC)cc4c3CCN2C(=O)Nc2ccccc2)cc1 (configuration not stated)	4%	x	x	x
C[C@@H]1CN(Cc2nc(-c3ccc(Cl)cc3)no2)C[C@H](C)O1	-3%	10%	-11%	1%
Cn1nc([N+](=O)[O-])nc1Oc1ccccc1N	-18%	-17%	x	-18%
Clc1nssc1=Nc1ccc(Br)cc1	-18%	-27%	17%	-20%
Cc1c(Cl)sn(-c2ccc(Cl)cc2)c1=O	3.5µM*	u	u	-6%
O=c1c2ccccc2c(-c2ccc(Cl)cc2)nn1-c1ccccc1	3%	u	3.3µM*	-7%
COc1ccc2ccccc2c1C1NC(=O)NC(C)=C1[N+](=O)[O-] (configuration not stated)	2%	u	x	3%
C/C(=N/NS(=O)(=O)c1ccc(C)cc1)c1c[nH]c2ccccc12	-14%	1.3µM*	0%	-6%
Cc1cc2cc3c(cc2nc1SCC(=O)N1CCN(C(=O)c2ccco2)CC1)OCO3	u	u	13µM*	6%
O=C(NCc1ccco1)c1ccccc1NS(=O)(=O)c1ccc(Cl)s1	28µM*	x	-1%	-53%
CCOc1cccc(NC(=O)C2CC(=O)N(CC)C(=Nc3ccc(F)cc3)S2)c1 (configuration not stated)	0%	x	x	x
O=C(Cc1ccc(F)cc1)Nc1cccc(-c2nc3cccnc3s2)c1	1%	x	x	x
CCc1cc(=O)oc2cc(OCC(=O)N(CC)CC)c(Cl)cc12	83%	10µM*	x	17%
O=C(CC(Nc1cccc(Cl)c1Cl)C(=O)O)c1ccccc1 (configuration not stated)	x	-9%	40%	0%
COc1ccccc1CNC(=O)C1CCN(c2nn3c(=O)cc(C)nc3s2)CC1	-8%	x	x	x
Cc1cccc(CSc2nc3c(sc4ccccc43)c(=O)n2CCC(=O)NC(C)C)c1	-3%	x	x	x
Nc1nc2ccccc2n1/N=C/c1ccc(Br)cc1	2%	10µM*	-77%	-13%
CCOc1ccc2nc(N/C(N)=N/C(=S)Nc3ccc(C)c(C)c3)nc(C)c2c1	2%	6.6µM*	6.6µM*	6%
Cc1ccccc1NC(=S)NCc1ccc2[nH]c3c(c2c1)CCCC3	-9%	u	-10%	-28%
C/C(=N/OCO/N=C(\C)c1ccccc1F)c1ccccc1F	1%	1.7µM*	-5%	-11%
O=C(Nc1ccc(Br)cc1)c1cc([N+](=O)[O-])cc([N+](=O)[O-])c1	-19%	5%	2.6µM*	4%
